A selection: hits, their analogues and other compounds. The true share with any hit is near 11%.
ALDH1A1 block = inhibitors of human aldehyde dehydrogenase 1A1 | Potency, µM (series often up to 75.3 µM), without a hit: at the highest dose activity, negative = inhibition, actives largely listed as inhibitors | 7.3% of 220,000 active | Purified ALDH1A1, NADH fluorescence, propionaldehyde substrate | AID 1030 | P00352;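 also: potency is read from the fitted curve at half-maximal effect; plate controls were no enzyme wells and a reference inhibitor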
PNC assembly inh = inhibitors of perinucleolar compartment assembly; activity change (PNC), negative = inhibition, % at 10 µM; AID 2417; PC3M PTB-GFP, PNC prevalence imaging, 16 h; stronger effect = lower value; 3.1% of 140,000 active;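 active = readout at or below -70, meaning at least 70% loss of cells showing the perinucleolar compartment, a nuclear body marking cancer cells; inconclusive = readout between -30 and a set limit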;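 also: plate controls were DMSO wells for no effect and camptothecin positive control wells for full effect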
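Compounds are pinned in duplicate onto adhered PC3M cells stably expressing GFP-tagged PTB and incubated 16 h at 37 C. Cells are then fixed, nuclei stained with Hoechst, and PNC-positive cells counted.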
HPGD block = blocks human HPGD enzyme activity | P15428 | purified HPGD, NADH fluorescence kinetic, PGE2 substrate | Potency, µM, without a hit: top-dose activity change, negative = inhibition, most hits filed as inhibitors | 4.3% of 150,000 active | AID 894; also: potency is read from the fitted curve at half-maximal effect
Target sequence (P15428 whole entry, looked up): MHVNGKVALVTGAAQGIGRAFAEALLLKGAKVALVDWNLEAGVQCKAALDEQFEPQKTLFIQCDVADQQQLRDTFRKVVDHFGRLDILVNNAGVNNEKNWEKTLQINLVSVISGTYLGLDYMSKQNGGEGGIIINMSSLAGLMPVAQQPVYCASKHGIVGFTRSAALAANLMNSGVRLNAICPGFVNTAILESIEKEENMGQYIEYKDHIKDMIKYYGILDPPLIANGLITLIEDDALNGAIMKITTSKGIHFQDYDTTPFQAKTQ
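20 nM HPGD preincubated 15 min at room temperature with compound in 50 mM Tris-HCl pH 8, 0.01% Tween 20. Started with 1 mM NAD+ and 30 uM prostaglandin E2; NADH fluorescence (360/450 nm) read 5 times over 30-s intervals, last minus first.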
Starred values were filed as active, the others as inactive; ? = inconclusive; . = not tested or not shown; [ ] = dose if it differs, or a comment. Unless noted, calls follow the shape of the dose curve; as a rule, active = well fitted inhibition curve with a large enough effect (not every such curve was filed as active); inconclusive = small, poorly fitted or top-dose-only effect, or another doubt; inactive = no such curve, though single readings can be large or run the other way. Unless noted, % is scaled to controls: 0 for no effect and ±100 for the full control effect.

SMILES	ALDH1A1 block	PNC assembly inh	HPGD block
COc1ccc(-n2nnc3c(=O)n(Cc4cccc(C)c4)cnc32)cc1	-15%	-28	16µM*
CCOC(=O)CSC1=C(C#N)C(c2ccc3c(c2)OCO3)CC(=O)N1 (stereo not drawn)	-10%	19	-12%
O=C(NC(NC(=S)Nc1cc(Cl)ccc1Cl)C(Cl)(Cl)Cl)c1ccco1 (stereo not drawn)	8.9µM*	26	-22%
CCCCC/C=C\C/C=C\C/C=C\CCCCCCC(=O)NCCc1ccc(O)c(O)c1	-7%	.	0%
COc1ccc(-n2c(=O)c(-c3cccs3)nc3cnc(N4CCN(C)CC4)nc32)cc1	1%	.	.
Cc1cc(C)c(C#N)c(=N)o1	?	19	?
O=C(CCCC(=O)NCc1ccc(F)cc1)NCc1ccc(F)cc1	4%	.	.
CC(C)=CCc1c(O)cc2occ(-c3ccc4c(c3)OCO4)c(=O)c2c1O	-8%	.	25µM*
CCCc1nc2sc3c(SCC(=O)NCc4ccco4)ncnc3c2c2c1CCC2	25µM*	3	?
O=c1c2ccccc2nc2n1CCCCN2	?	-13	?
O=C(NCc1ccccc1)N[C@@H](Cc1ccccc1)C(=O)O	14%	?	-6%
Cc1ccc(C(=O)Nc2ccc(C(=O)O)cc2)cc1S(=O)(=O)Nc1cccc([N+](=O)[O-])c1	7%	.	.
O=[N+]([O-])c1ccc(C=Nc2ccc(Cl)c([N+](=O)[O-])c2)s1	14µM*	.	.
C/C(=N/N1CCN(c2ccccc2)CC1)c1cccc([N+](=O)[O-])c1	-10%	.	.
COC(=O)C1=[N+]([O-])OC(C(=O)OC)C1c1c[nH]c2ccccc12 (stereo not drawn)	-12%	2	-10%
CCc1n[nH]c2c1/C(=N\O)CC(c1ccccc1)C2 (stereo not drawn)	-8%	-30	4µM*
CC(/C=N\NC(=O)CN1CCN(Cc2ccccc2)CC1)=C\c1ccco1	?	9	-16%
O=C(/C=C/c1ccc(OC(F)F)cc1)OCC(=O)N1CCN(C(=O)c2ccco2)CC1	18µM*	13	-6%
O=C(NC(=S)Nc1cccc2cccnc12)c1ccccc1	?	6	-6%
CCOC(=O)CC(=O)CSc1ccc2nnc(-c3ccc(C)cc3)n2n1	-10%	-14	13µM*
O=C(CCCOc1ccc(Cl)cc1)N1CCCCCC1	7.9µM*	-99*	2.2µM*
Cn1c2c(c(=O)n(C)c1=O)C(c1ccccc1OC(F)F)C1=C(CCCC1=O)N2 (stereo not drawn)	-6%	-21	.
O=C(/C=C/c1ccc(F)cc1)NCCc1ccc2c(c1)OCCO2	6%	?	3%
CC(c1nccs1)N(C)C(=O)CCc1nnc(CCc2ccccc2)o1 (stereo not drawn)	5%	.	.
Cc1cc(O)c2c(-c3ccccc3)cc(=O)oc2c1	?	?	-14%
SMILES	ALDH1A1 block	PNC assembly inh	HPGD block
COc1cc(OC)c(C2=NOC(C(=O)N3CCCc4ccccc43)C2)cc1Cl (stereo not drawn)	?	-26	?
COC(=O)N1[C@H](C)C=C[C@]1(Cc1ccccc1)C(=O)NCc1ccc(N(C)C)cc1	8.9µM*	.	-14%
O=c1oc2cc(Br)ccc2n1CSC1=NCCS1	?	-20	22µM*
COc1ccc2c(c1)c(C(C)=O)c(C)n2-c1ccccc1	14%	?	-7%
O=C(NCc1ccc2c(c1)OCO2)c1ccc2c(c1)OCCO2	?	-15	-14%
COCCn1c(C)c(C(=O)O)sc1=S	6%	?	-16%
CCCC(=O)NC(=S)Nc1ccc(NC(=O)C(C)C)c(OC)c1	16%	18	.
Cn1c(NNC(=O)c2cccc3ccccc23)cc(=O)n(C)c1=O	14%	.	.
CCn1c2ccccc2c2cc(NC(=O)c3cccc([N+](=O)[O-])c3)ccc21	14%	?	-12%
COCCn1nnnc1C(C(C)C)N1CCSCC1 (stereo not drawn)	-3%	.	.
C=CCn1c(SCC(=O)Nc2cccc3ccccc23)nnc1-c1cnccn1	5%	27	-14%
COc1ccc(/C(C#N)=C/c2c(-c3ccc(Cl)cc3)nc3c(C)cccn23)cc1	10%	4	-15%
C=CCn1c(SCC(=O)c2[nH]c(C)c(C(=O)OCC)c2C)nc2scc(-c3ccc(OC)c(OC)c3)c2c1=O	1%	?	-8%
O=C(COc1ccccc1Cl)NC(=S)Nc1ccc(CN2CCOCC2)cc1	-1%	18	25µM*
O=C(N/N=C/c1cc(Cl)ccc1O)c1ccccc1Br	-9%	.	.
C=CCn1c(SCc2nc3ccccc3[nH]2)nnc1-c1ccccn1	6.3µM*	23	-10%
COc1ccc(/C=N/NC(=O)C(C)Sc2ccccn2)cc1[N+](=O)[O-] (stereo not drawn)	-9%	.	.
O=C(O)Cc1ccc(O)c(O)c1	-2%	.	?
COc1ccc(OC)c(CNC(=O)C2CCN(S(C)(=O)=O)CC2)c1	14%	.	.
CC1Cc2ccccc2N1C(=O)CN1C(=O)COc2ccccc21 (stereo not drawn)	16%	69	-10%
CCCN(CC(=O)Nc1cc(Cl)cc(Cl)c1)CC(=O)Nc1ccc(F)c(F)c1F	?	39	-26%
CCn1c(SCC(=O)N2CCOCC2)nc(O)cc1=O	6%	25	-28%
C=CCNC(=O)c1ccccc1NC(=O)c1cccc2ccccc12	?	?	-19%
CC(=O)NC(CCS(C)(=O)=O)C(=O)Nc1ccc(C)c(F)c1 (stereo not drawn)	3%	23	-13%
O=C1S/C(=C\c2ccc(N3CCOCC3)o2)C(=O)N1c1ccccc1	0.89µM*	.	.
SMILES	ALDH1A1 block	PNC assembly inh	HPGD block
CCOC(=O)c1c(NC(=O)CSc2ccccc2C(=O)O)sc(C)c1C	2%	.	.
O=[N+]([O-])c1ccc(N2CCN(S(=O)(=O)c3ccccc3)CC2)cc1NCC1CCCO1 (stereo not drawn)	0%	?	-1%
O=C(COC(=O)C1CCN(S(=O)(=O)c2ccc3c(c2)OCCO3)CC1)Nc1cc(C(F)(F)F)ccc1Cl	6%	3	-5%
CSc1ccccc1C(=O)OCC(=O)NC1CCS(=O)(=O)C1 (stereo not drawn)	-6%	.	.
O=C(Cc1c(Cl)cccc1Cl)NCCc1ccc(Cl)cc1	1%	-5	0%
CC(=O)CCc1c[nH]c2c(C(=O)O)cccc12	3%	47	0%
CCSc1nnc(-c2ccc(Cl)cc2Cl)o1	?	-4	14µM*
Cc1ccc(S(=O)(=O)NCCc2cccs2)cc1	-9%	.	.
Cc1cc(C)nc(SCc2nnc(SCC(=O)N3CCCc4ccccc43)o2)n1	?	7	-15%
COc1ccc(C(=O)CCNc2ccc(C)c(Cl)c2)cc1	3.2µM*	-18	0%
Nc1cccc(Oc2ccc3c(c2)C(=O)N(CC2CCCO2)C3=O)c1 (stereo not drawn)	8.9µM*	.	.
